According to ChEMBL document CHEMBL1961873, “Compounds: GSK PKIS; Assays: Nanosyn kinase panel” (2012):

molecular target: T1, Homeodomain-interacting protein kinase 4 (Homo sapiens) (UniProt Q8NE63); conditions: at 1 µM;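 also: values are mean percent inhibition of HIPK4 from the GSK PKIS kinase screen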
T1 sequence (whole entry): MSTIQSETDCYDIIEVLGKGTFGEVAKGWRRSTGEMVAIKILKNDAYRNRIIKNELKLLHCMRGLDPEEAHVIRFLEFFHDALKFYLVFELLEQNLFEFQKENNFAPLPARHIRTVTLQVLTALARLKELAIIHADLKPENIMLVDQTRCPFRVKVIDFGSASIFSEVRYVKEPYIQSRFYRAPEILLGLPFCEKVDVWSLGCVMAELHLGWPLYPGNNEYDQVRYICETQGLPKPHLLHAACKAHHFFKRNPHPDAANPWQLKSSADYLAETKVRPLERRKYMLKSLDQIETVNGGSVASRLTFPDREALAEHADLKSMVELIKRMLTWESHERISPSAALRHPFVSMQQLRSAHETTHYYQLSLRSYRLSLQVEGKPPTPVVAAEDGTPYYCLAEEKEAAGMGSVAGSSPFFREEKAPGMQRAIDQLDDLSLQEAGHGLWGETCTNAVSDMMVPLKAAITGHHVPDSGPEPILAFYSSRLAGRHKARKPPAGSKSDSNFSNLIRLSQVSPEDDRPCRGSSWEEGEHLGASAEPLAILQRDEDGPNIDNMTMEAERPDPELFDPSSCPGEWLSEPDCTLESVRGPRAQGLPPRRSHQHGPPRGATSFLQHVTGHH

| SMILES | inhibition |
| --- | --- |
| COc1cc2ncn(-c3cc(OCCc4ccccc4)c(C(N)=O)s3)c2cc1OC | 19.1% |
| Cc1ccc(NC(=O)c2ccoc2)cc1-c1ccc(C(=O)NCC2CC2)cc1 | 0.22% |
| NS(=O)(=O)c1ccc(N/N=C2\C(=O)Nc3ccc(C(=O)NCCCn4ccnc4)cc32)cc1 | 17.6% |
| NCc1ccc(-n2c(-c3nonc3N)nc3cnccc32)cc1 | 5.32% |
| COc1cccc(-n2cnc3c(N/N=C/c4ccncc4)ncnc32)c1 | 3.74% |
| C[C@@H](Oc1cc(-n2cnc3ccc(OC4CCN(C)CC4)cc32)sc1C(N)=O)c1ccccc1Cl | 28.7% |

molecular target: Mitogen-activated protein kinase 9 (Homo sapiens) (UniProt P45984); conditions: at 0.1 µM
Sequence (P45984 whole entry, looked up): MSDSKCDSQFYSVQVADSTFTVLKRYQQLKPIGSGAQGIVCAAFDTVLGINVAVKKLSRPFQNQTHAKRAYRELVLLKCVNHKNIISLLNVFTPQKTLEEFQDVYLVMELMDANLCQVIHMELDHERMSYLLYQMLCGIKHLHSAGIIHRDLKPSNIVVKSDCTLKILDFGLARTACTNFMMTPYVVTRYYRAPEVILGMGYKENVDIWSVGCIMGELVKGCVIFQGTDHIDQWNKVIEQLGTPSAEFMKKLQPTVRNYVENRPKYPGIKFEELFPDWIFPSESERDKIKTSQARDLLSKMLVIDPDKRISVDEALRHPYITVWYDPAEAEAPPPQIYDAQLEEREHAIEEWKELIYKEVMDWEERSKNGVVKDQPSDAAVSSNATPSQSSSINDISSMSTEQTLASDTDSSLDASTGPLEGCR

| SMILES | inhibition |
| --- | --- |
| CS(=O)(=O)CCNCc1cc(-c2cc3c(Nc4ccc(OCc5cccc(F)c5)c(Cl)c4)ncnc3s2)cs1 | 3.11% |
| CCC(=O)Nc1ccc(C)c(-c2ccc(C(=O)NCC3CC3)cc2)c1 | 2.92% |
| COc1cc(Nc2ncc3c(C)nc(-c4cccc(C(F)(F)F)c4)n3n2)cc(OC)c1OC | 0.45% |
| Fc1ccc(-c2nc3n(c2-c2ccncc2)CCS3)cc1 | 7.66% |
| NC(=O)c1cc(-c2ccncc2)cc(-c2ccccc2)c1N | 5.97% |
| CCc1nccc2c1nc(-c1nonc1N)n2CC | 3.7% |
| CN(C)c1ccc2c(c1)/C(=C/Nc1ccc(S(N)(=O)=O)cc1)C(=O)N2 | 3.27% |
| CS(=O)(=O)CCNCc1ccc(-c2ccc3ncnc(Nc4ccc(OCc5ccccc5)c(Br)c4)c3c2)o1 | 2.5% |
| Cc1nnc(-c2ccc(C)c(-c3ccc(C(=O)NCc4ccc(Cl)cc4)cc3)c2)o1 | 4.09% |
| Cc1ccc(C(=O)NC2CCC2)cc1-c1ccc(C(=O)NCC2CC2)cc1 | 2.74% |
| Clc1ccc(CNc2nccc(-c3cnn4ncccc34)n2)cc1 | 3.52% |
| c1ccc(-c2n[nH]cc2-c2ccnc(-c3ccc(OCCN4CCOCC4)cc3)c2)nc1 | 0.62% |
| CCS(=O)(=O)c1ccc(OC)c(Nc2ncc(-c3cccc(-c4ccccc4F)c3)o2)c1 | 0.09% |
| COc1cc2ncn(-c3cc(OCc4cccs4)c(C(N)=O)s3)c2cc1OC | 0.6% |
| O=C1Nc2ccccc2/C1=C/Nc1ccc(-n2cncn2)cc1 | 5.47% |
| C/C(Nc1ccc(S(N)(=O)=O)cc1)=C1/C(=O)Nc2ccccc21 | -3.47% |
| CCc1cccc(CC)c1/C=C/c1cncc(C(=O)NC)c1 | 4.45% |

| SMILES | inhibition |
| --- | --- |
| NC(=O)c1cc(-c2ccc(F)cc2)cc(-c2ccncc2)c1N | 3.69% |
| O=C(NCC1CC1)c1ccc(-c2cccc(C(=O)NC3CC3)c2)cc1 | 3.38% |
| COc1ccc2ncn(-c3cc(O[C@H](C)c4ccccc4Cl)c(C(N)=O)s3)c2c1 | 2.17% |
| O=C1Nc2ccc(I)cc2C1=Cc1cc(Br)c(O)c(Br)c1 | 5.13% |
| Fc1ccc(-c2ncn(CCCN3CCOCC3)c2-c2ccncc2)cc1 | 2.43% |
| COc1ccc2cc(-c3c(-c4ccncc4)nc(-c4ccc([S+](C)[O-])cc4C)n3C)ccc2c1 (centres undefined) | 0.79% |
| COC(=O)Nc1nc2ccc(Sc3ccc(NC(=O)Nc4cc(C(F)(F)F)ccc4F)cc3)cc2[nH]1 | 33.9% |
| CN(C)CCCNc1nccc(-c2c(-c3ccc(F)cc3)nn3cc(C(F)(F)F)ccc23)n1 | 2.73% |
| CCS(=O)(=O)c1ccc(OC)c(Nc2ncc(-c3ccccc3Cl)o2)c1 | 1.42% |
| Fc1ccc(-c2c(-c3ccncc3)nc3n2CCS3)cc1 | 2.29% |
| CCN(CC)Cc1ccc(Nc2nccc(-c3cnn4ncccc34)n2)cc1 | 6.18% |
| COc1cc2ncn(-c3cc(OCCc4ccccc4)c(C(N)=O)s3)c2cc1OC | 4.17% |
| Cc1ccc(NC(=O)c2ccoc2)cc1-c1ccc(C(=O)NCC2CC2)cc1 | 3.16% |
| NS(=O)(=O)c1ccc(N/N=C2\C(=O)Nc3ccc(C(=O)NCCCn4ccnc4)cc32)cc1 | 6.1% |
| NCc1ccc(-n2c(-c3nonc3N)nc3cnccc32)cc1 | 7.98% |
| COc1cccc(-n2cnc3c(N/N=C/c4ccncc4)ncnc32)c1 | -1.67% |
| C[C@@H](Oc1cc(-n2cnc3ccc(OC4CCN(C)CC4)cc32)sc1C(N)=O)c1ccccc1Cl | 1.24% |

molecular target: Mitogen-activated protein kinase 9 (Homo sapiens) (UniProt P45984); conditions: at 1 µM

| SMILES | inhibition |
| --- | --- |
| CS(=O)(=O)CCNCc1cc(-c2cc3c(Nc4ccc(OCc5cccc(F)c5)c(Cl)c4)ncnc3s2)cs1 | 7.13% |
| CCC(=O)Nc1ccc(C)c(-c2ccc(C(=O)NCC3CC3)cc2)c1 | 4.2% |
| COc1cc(Nc2ncc3c(C)nc(-c4cccc(C(F)(F)F)c4)n3n2)cc(OC)c1OC | 4.58% |
| Fc1ccc(-c2nc3n(c2-c2ccncc2)CCS3)cc1 | 25.9% |
| NC(=O)c1cc(-c2ccncc2)cc(-c2ccccc2)c1N | 6.49% |
| CCc1nccc2c1nc(-c1nonc1N)n2CC | 3.34% |
| CN(C)c1ccc2c(c1)/C(=C/Nc1ccc(S(N)(=O)=O)cc1)C(=O)N2 | 2.71% |
| CS(=O)(=O)CCNCc1ccc(-c2ccc3ncnc(Nc4ccc(OCc5ccccc5)c(Br)c4)c3c2)o1 | 0.7% |
| Cc1nnc(-c2ccc(C)c(-c3ccc(C(=O)NCc4ccc(Cl)cc4)cc3)c2)o1 | 4.44% |
| Cc1ccc(C(=O)NC2CCC2)cc1-c1ccc(C(=O)NCC2CC2)cc1 | 3.35% |
| Clc1ccc(CNc2nccc(-c3cnn4ncccc34)n2)cc1 | 5.1% |
| c1ccc(-c2n[nH]cc2-c2ccnc(-c3ccc(OCCN4CCOCC4)cc3)c2)nc1 | 5.45% |
| CCS(=O)(=O)c1ccc(OC)c(Nc2ncc(-c3cccc(-c4ccccc4F)c3)o2)c1 | 6.86% |
| COc1cc2ncn(-c3cc(OCc4cccs4)c(C(N)=O)s3)c2cc1OC | 4.51% |
| O=C1Nc2ccccc2/C1=C/Nc1ccc(-n2cncn2)cc1 | 12.1% |
| C/C(Nc1ccc(S(N)(=O)=O)cc1)=C1/C(=O)Nc2ccccc21 | 3.67% |
| CCc1cccc(CC)c1/C=C/c1cncc(C(=O)NC)c1 | 7.37% |

| SMILES | inhibition |
| --- | --- |
| NC(=O)c1cc(-c2ccc(F)cc2)cc(-c2ccncc2)c1N | 2.06% |
| O=C(NCC1CC1)c1ccc(-c2cccc(C(=O)NC3CC3)c2)cc1 | 2.6% |
| COc1ccc2ncn(-c3cc(O[C@H](C)c4ccccc4Cl)c(C(N)=O)s3)c2c1 | -0.22% |
| O=C1Nc2ccc(I)cc2C1=Cc1cc(Br)c(O)c(Br)c1 | 7.68% |
| Fc1ccc(-c2ncn(CCCN3CCOCC3)c2-c2ccncc2)cc1 | 6.68% |
| COc1ccc2cc(-c3c(-c4ccncc4)nc(-c4ccc([S+](C)[O-])cc4C)n3C)ccc2c1 (centres undefined) | 8.03% |
| COC(=O)Nc1nc2ccc(Sc3ccc(NC(=O)Nc4cc(C(F)(F)F)ccc4F)cc3)cc2[nH]1 | 6.37% |
| CN(C)CCCNc1nccc(-c2c(-c3ccc(F)cc3)nn3cc(C(F)(F)F)ccc23)n1 | 11% |
| CCS(=O)(=O)c1ccc(OC)c(Nc2ncc(-c3ccccc3Cl)o2)c1 | 1.23% |
| Fc1ccc(-c2c(-c3ccncc3)nc3n2CCS3)cc1 | 4.26% |
| CCN(CC)Cc1ccc(Nc2nccc(-c3cnn4ncccc34)n2)cc1 | 30.9% |
| COc1cc2ncn(-c3cc(OCCc4ccccc4)c(C(N)=O)s3)c2cc1OC | 3.52% |
| Cc1ccc(NC(=O)c2ccoc2)cc1-c1ccc(C(=O)NCC2CC2)cc1 | 2.57% |
| NS(=O)(=O)c1ccc(N/N=C2\C(=O)Nc3ccc(C(=O)NCCCn4ccnc4)cc32)cc1 | 10.9% |
| NCc1ccc(-n2c(-c3nonc3N)nc3cnccc32)cc1 | 6.05% |
| COc1cccc(-n2cnc3c(N/N=C/c4ccncc4)ncnc32)c1 | -0.57% |
| C[C@@H](Oc1cc(-n2cnc3ccc(OC4CCN(C)CC4)cc32)sc1C(N)=O)c1ccccc1Cl | 5.06% |
